Measurements from PubChem BioAssay (Tox21).
The source made the active and inactive calls. The call rests on the fitted dose curve; in most records, active means well fitted curve in the direction sought with a large enough effect in the repeat runs; inconclusive means weak or mixed curves; inactive means flat fitted curve, though single readings scatter.

Experiment: qHTS assay to test for compound auto fluorescence at 535 nm (green) in HepG2 cell free culture (AID 720686)
Conditions: Cell-free medium, green autofluorescence 485/535 nm; series mostly up to 91.3 µM; fluorescence, % of fluorescein control: at the top concentration
On the % scale 0 is the no-effect control and ±100 the full control effect.

| SMILES | fluorescence, % of fluorescein control | outcome |
| --- | --- | --- |
| CCC(CC)CO | -0.0346% (inactive) |  |
| CC1COc2ccccc2N1 (stereo not given) | 0.0933% (inactive) |  |
| NCCS |  | inactive |
| CC(C)(C)OC(=O)c1ccc(O)cc1 | -0.0137% (inactive) |  |
| CC(C)OC(=O)CCCCC(=O)OC(C)C | -0.0557% (inactive) |  |
| CC(C)CC(=O)O | 0.0217% (inactive) |  |
| CCCCCCCCC1CCC(=O)O1 (stereo not given) | 0.0594% (inactive) |  |
| Cc1cccc2nccnc12 | -0.0645% (inactive) |  |
| CCCCCOC(=O)CCC | -0.0047% (inactive) |  |
| CN1C(C)(C)CCCC1(C)C | -0.0061% [at 46 µM] (inactive) |  |
| C[C@@H]1O[C@@H](O[C@@H]2[C@@H](O)[C@H](OCCc3ccc(O)c(O)c3)O[C@H](CO[C@@H]3O[C@H](CO)[C@@H](O)[C@H](O)[C@H]3O)[C@H]2OC(=O)/C=C/c2ccc(O)c(O)c2)[C@H](O)[C@H](O)[C@H]1O | -0.0166% (inactive) |  |
| CCCCCCOc1ccccc1C(N)=O | -0.0082% [at 46 µM] (inactive) |  |
| O=C(O)C(=O)Cc1ccccc1 | -0.0892% (inactive) |  |
| O=C(NCCN1CCOCC1)c1ccc(Cl)cc1 |  | inactive |
| Nc1ncnc(Nc2ccccc2)n1 | -0.0245% [at 46 µM] (inactive) |  |
| C=C(C)C(=O)OCC(C)(C)COC(=O)C(=C)C | 0.145% (inactive) |  |
| BrCc1cccc(Oc2ccccc2)c1 | -0.0396% (inactive) |  |
| c1ccc2nccnc2c1 | 0.0324% [at 95.7 µM] (inactive) |  |

| SMILES | fluorescence, % of fluorescein control | outcome |
| --- | --- | --- |
| COc1ccc(Br)c(C)c1 | 0.0002% (inactive) |  |
| COC(=O)C1CC(=O)C(C(=O)OC)CC1=O (stereo not given) | -0.0181% [at 3.72 µM] (inactive) |  |
| CCOC(=O)CC(=O)c1ccccc1 | 0.0735% (inactive) |  |
| Cc1c(I)c(=O)n(-c2ccccc2)n1C | -0.0005% [at 46 µM] (inactive) |  |
| COc1ccc(S(=O)(=O)N2c3ccc(Cl)cc3[C@@](O)(c3ccccc3Cl)[C@H]2C(=O)N2CCC[C@@H]2C(N)=O)cc1OC | 0.0448% [at 46 µM] (inactive) |  |
| O=C1c2ccccc2C(=O)C1c1ccccc1 | -0.0587% [at 18.6 µM] (inactive) |  |
| BrCCCCCBr | 0.0005% [at 95.7 µM] (inactive) |  |
| CC(C)C[C@H](NC(=O)CNC(=O)[C@H](Cc1ccc(O)cc1)NC(=O)[C@H](CO)NC(=O)[C@H](Cc1c[nH]c2ccccc12)NC(=O)[C@H](Cc1cnc[nH]1)NC(=O)[C@@H]1CCC(=O)N1)C(=O)N[C@@H](CCCN=C(N)N)C(=O)N1CCC[C@H]1C(=O)NCC(N)=O (stereo in doubt) | 0.0006% [at 46 µM] (inactive) |  |
| CN(CCOc1ccc(NS(C)(=O)=O)cc1)CCc1ccc(NS(C)(=O)=O)cc1 | 0.0256% [at 46 µM] (inactive) |  |
| O=C(c1ccc(O)cc1)c1ccc(O)c(O)c1O | -0.0517% (inactive) |  |
| O=C(O)c1cc(Br)c(O)c(Br)c1 | -0.155% (inactive) |  |
| O=C1c2ccccc2C(=O)N1CCl | 0.0005% (inactive) |  |
| NCCN1CCOCC1 | -0.0731% (inactive) |  |
| Nc1ccc(S(=O)(=O)Nc2ccc(Cl)nn2)cc1 |  | inactive |
| C=COCCOCCOCCOC=C | 0.0035% (inactive) |  |
| OCCN(CCO)c1cccc(Cl)c1 | 0.132% (inactive) |  |
| CCOc1cc([N+](=O)[O-])c(OCC)cc1N1CCOCC1 | -0.0043% (inactive) |  |

Experiment: qHTS assay to test for compound auto fluorescence at 460 nm (blue) in HepG2 cells (AID 720687)
Conditions: autofluorescence 405/460 nm, 1 h; series mostly up to 91.3 µM; fluorescence, % of fluorescent control: at the top concentration
In short: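 Cells (2,000/well in MEM with 10% FBS) attached overnight at 37 C, then were exposed to compound or DMSO for 1 hr at 37 C, 5% CO2. Fluorescence read at Ex/Em 405/460 nm, expressed as triamterene-equivalent signal.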

| SMILES | fluorescence, % of fluorescent control | outcome |
| --- | --- | --- |
| CCC(CC)CO | -0.108% (inactive) |  |
| CC1COc2ccccc2N1 (stereo not given) | -0.0014% (inactive) |  |
| NCCS |  | inactive |
| CC(C)(C)OC(=O)c1ccc(O)cc1 | -0.0036% (inactive) |  |
| CC(C)OC(=O)CCCCC(=O)OC(C)C | 0.615% (inactive) |  |
| CC(C)CC(=O)O | 0.204% (inactive) |  |
| CCCCCCCCC1CCC(=O)O1 (stereo not given) | 0.0359% (inactive) |  |
| Cc1cccc2nccnc12 | -0.214% (inactive) |  |
| CCCCCOC(=O)CCC | -0.0603% (inactive) |  |
| CN1C(C)(C)CCCC1(C)C | -0.0025% [at 46 µM] (inactive) |  |
| C[C@@H]1O[C@@H](O[C@@H]2[C@@H](O)[C@H](OCCc3ccc(O)c(O)c3)O[C@H](CO[C@@H]3O[C@H](CO)[C@@H](O)[C@H](O)[C@H]3O)[C@H]2OC(=O)/C=C/c2ccc(O)c(O)c2)[C@H](O)[C@H](O)[C@H]1O | 1.4% (inactive) |  |
| CCCCCCOc1ccccc1C(N)=O | 0.0067% [at 46 µM] (inactive) |  |
| O=C(O)C(=O)Cc1ccccc1 | -0.0789% (inactive) |  |
| O=C(NCCN1CCOCC1)c1ccc(Cl)cc1 |  | inactive |
| Nc1ncnc(Nc2ccccc2)n1 | -0.0695% [at 46 µM] (inactive) |  |
| C=C(C)C(=O)OCC(C)(C)COC(=O)C(=C)C | 0.0189% (inactive) |  |
| BrCc1cccc(Oc2ccccc2)c1 | -0.0051% (inactive) |  |
| c1ccc2nccnc2c1 | -0.0073% [at 95.7 µM] (inactive) |  |

| SMILES | fluorescence, % of fluorescent control | outcome |
| --- | --- | --- |
| COc1ccc(Br)c(C)c1 | -0.0092% (inactive) |  |
| COC(=O)C1CC(=O)C(C(=O)OC)CC1=O (stereo not given) | 1.56% [at 3.72 µM] (inactive) |  |
| CCOC(=O)CC(=O)c1ccccc1 | -0.171% (inactive) |  |
| Cc1c(I)c(=O)n(-c2ccccc2)n1C | -0.0391% [at 46 µM] (inactive) |  |
| COc1ccc(S(=O)(=O)N2c3ccc(Cl)cc3[C@@](O)(c3ccccc3Cl)[C@H]2C(=O)N2CCC[C@@H]2C(N)=O)cc1OC | -0.0059% [at 46 µM] (inactive) |  |
| O=C1c2ccccc2C(=O)C1c1ccccc1 | -0.0075% [at 18.6 µM] (inactive) |  |
| BrCCCCCBr | -0.0276% [at 95.7 µM] (inactive) |  |
| CC(C)C[C@H](NC(=O)CNC(=O)[C@H](Cc1ccc(O)cc1)NC(=O)[C@H](CO)NC(=O)[C@H](Cc1c[nH]c2ccccc12)NC(=O)[C@H](Cc1cnc[nH]1)NC(=O)[C@@H]1CCC(=O)N1)C(=O)N[C@@H](CCCN=C(N)N)C(=O)N1CCC[C@H]1C(=O)NCC(N)=O (stereo in doubt) | 0.0029% [at 46 µM] (inactive) |  |
| CN(CCOc1ccc(NS(C)(=O)=O)cc1)CCc1ccc(NS(C)(=O)=O)cc1 | 0.178% [at 46 µM] (inactive) |  |
| O=C(c1ccc(O)cc1)c1ccc(O)c(O)c1O | 0.646% (inactive) |  |
| O=C(O)c1cc(Br)c(O)c(Br)c1 | 0.0562% (inactive) |  |
| O=C1c2ccccc2C(=O)N1CCl | -0.0919% (inactive) |  |
| NCCN1CCOCC1 | 0.0093% (inactive) |  |
| Nc1ccc(S(=O)(=O)Nc2ccc(Cl)nn2)cc1 |  | inactive |
| C=COCCOCCOCCOC=C | -0.0083% (inactive) |  |
| OCCN(CCO)c1cccc(Cl)c1 | 0.009% (inactive) |  |
| CCOc1cc([N+](=O)[O-])c(OCC)cc1N1CCOCC1 | -0.0358% (inactive) |  |
